{"source": "PubChem BioAssay AID2284421", "about": "(EPA ToxCast)", "note": "Active and inactive are the calls of the source. The calls were made as follows: active = hit-call score of the fitted dose curve at least 0.9, where 1 is the maximum; inactive = score below 0.9."}
{"tested_on": "Brachyury (BRA) Protein Expression, Deisenroth Lab, TBXT (gene 6862)", "assay": "CCTE_Deisenroth_DEVTOX-GLR_Meso_BRA: CCTE's DevTox GLR-Meso Assay Evaluation of Brachyury (BRA) Protein Expression, Deisenroth Lab", "protocol": "CCTE_Deisenroth_DEVTOX-GLR_Meso assay is a cell-based, multiplex-readout assay that uses RUES2-GLR, a human pluripotent cell line, with measurements taken at 48 hours after chemical dosing in a 384-well microplateCCTE_Deisenroth_DEVTOX-GLR_Meso_BRA is 1 of 4 assay components calculated from the CCTE_Deisenroth_DEVTOX-GLR_Meso assay and it measures an the percentage of cells in an mesoderm state. Using a type of inducible fluorescent protein reporter, gain-of-signal activity can be used to understand changes in gene expression with fluorescent microscopy. The percentage of BRA+ cells are determined by calculating the number of BRA+ cells divided by the cell count. To generalize the intended target to other relatable targets, this assay component is annotated to the transcription factor intended target family, where the subfamily is T-box protein.Data from the assay component CCTE_Deisenroth_DEVTOX-GLR_Meso_BRA was analyzed as 1 assay endpoint. The endpoint is the percent change in BRA+ cell population relative to the 0.2% DMSO control in the CCTE_Deisenroth_DEVTOX-GLR_Meso assay. Furthermore, this assay endpoint can be referred to as a primary readout, because this assay has produced multiple assay endpoints where this one serves as a measure of mesoderm differentiation.\nAll assay protocols are aligned to the DevTox GLR-Endo assay workflow. Cells are seeded into 384-well microplates for 24 hours prior to initiating differentiation in defined media for a total duration of 48 hours. A total of two chemical exposures are administered in 24-hour intervals during the 48-hour differentiation period. At the assay termination point, cells are fixed and stained with a fluorescent dye demarcating the nucleus. High-content imaging is used to acquire brightfield and fluorescent channel images across 5 fields per well. Cell identification and mean biomarker fluorescence intensities are calculated with image analysis software to determine the total cell counts for viability assessment and the biomarker expression frequency for each lineage-dependent assay. A typical experimental design tests a 10-point concentration series (1 nM - 200 uM) for 28 compounds in single technical replicate. Assay plate controls include non-differentiated pluripotent cells (baseline control), lineage-specific differentiated cells (differentiation control), and DMSO solvent exposed differentiated cells (solvent control). Experiments typically comprise a minimum of four experimental replicates (n=4)."}
{"smiles": "O=C1CCC(N2C(=O)c3ccccc3C2=O)C(=O)N1", "note": "(stereo unspecified)", "outcome": "inactive"}
{"smiles": "CC/C(=C(/CC)c1ccc(O)cc1)c1ccc(O)cc1", "AC50": "19.8 µM (active)"}
{"smiles": "CCCC(CCC)C(=O)O", "outcome": "inactive"}
{"smiles": "CS(=O)(=O)OCCCCOS(C)(=O)=O", "outcome": "inactive"}
{"smiles": "CC(C)(c1ccc(O)cc1)c1ccc(O)cc1", "outcome": "inactive"}
{"smiles": "CC1(C)S[C@@H]2[C@H](NC(=O)Cc3ccccc3)C(=O)N2[C@H]1C(=O)O", "outcome": "inactive"}
{"smiles": "O=c1[nH]cc(F)c(=O)[nH]1", "outcome": "inactive"}
{"smiles": "CN(Cc1cnc2nc(N)nc(N)c2n1)c1ccc(C(=O)N[C@@H](CCC(=O)O)C(=O)O)cc1", "outcome": "inactive"}
{"smiles": "CC1=C(/C=C/C(C)=C/C=C/C(C)=C/C(=O)O)C(C)(C)CCC1", "outcome": "inactive"}
{"smiles": "CC1=C(/C=C/C(C)=C/C=C/C(C)=C\\C(=O)O)C(C)(C)CCC1", "outcome": "inactive"}
{"smiles": "Nc1cccc2c1C(=O)N(C1CCC(=O)NC1=O)C2=O", "note": "(stereo unspecified)", "outcome": "inactive"}
{"smiles": "CC(=O)Nc1ccc(O)cc1", "outcome": "inactive"}
{"smiles": "CCN(CC)CCNC(=O)c1c(C)[nH]c(/C=C2\\C(=O)Nc3ccc(F)cc32)c1C", "outcome": "inactive"}
{"smiles": "O=C1NC(=O)C(c2ccccc2)(c2ccccc2)N1", "outcome": "inactive"}
{"smiles": "Nc1nc2ncc(CNc3ccc(C(=O)N[C@@H](CCC(=O)O)C(=O)O)cc3)nc2c(=O)[nH]1", "outcome": "inactive"}
{"smiles": "O=C1NS(=O)(=O)c2ccccc21", "outcome": "inactive"}
